Screens from PubChem.
This is a sample that favours compounds with a hit; in the whole collection about 0.54% have one here.
EPAC2 antag – antagonists of human EPAC2; EPAC2 GEF exchange of Rap1B-BODIPY-GDP, fluorescence; Q8WZA2; actives 0.18% (n = 360,000); Potency, µM (titrated, usually from 114 µM), for inactives: at the highest dose activity, negative = inhibition, actives largely listed as inhibitors; further: on the % scale 0 is the no-effect control and ±100 the full control effect; nearly all actives have a fitted effect of over 45% in size
TDP1 inh – TDP1 (human) enzyme inhibition. Q9NUW8. recombinant TDP1, AlphaScreen DNA substrate cleavage. Potency, µM (titrated, usually from 130 µM), without a hit: at the top dose activity change, negative = inhibition, usual class: inhibitors. actives 0.28% (n = 350,000); further: on the % scale 0 is the no-effect control and ±100 the full control effect; nearly all actives have a fitted effect of over 40% in size
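Steps: enzyme plus compound, 15 min RT; add biotin/phosphotyrosine-FITC oligonucleotide (15 nM final), react 5 min; add donor/acceptor beads (10 ug/ml final), 10 min; read AlphaScreen. Tdp1 at 1 nM final.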
ERG Ets-DNA blk – blocks human ERG Ets domain binding to DNA. fluorescence polarization, His-ERG Ets domain / labelled DNA. actives 0.028% (n = 370,000). P11308. Potency, µM (top dose mostly 76.9 µM), for inactives: at the highest dose FP activity, negative = inhibition, usual class: inhibitors. AID 624246; active means well fitted inhibition curve with a large enough effect in the polarisation, with a control signal flat; inconclusive means small, poorly fitted or top-dose-only effect, or effect the other way, or a change in a side signal; inactive means no such curve, though single readings can be large or run the other way; the % refers to the polarisation;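 further: polarization taken with two DNA probes labelled with fluorescein and Texas red; % of control where 0% means no effect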
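His-tagged ERG Ets domain (1 uM in the protein solution; 300mM KCl, 50mM Tris-HCl, 1mM EDTA, 1mM DTT, pH 7.5) received compound, then a probe mix of 5 nM fluorescein-DNA and 100nM Texas-615-DNA. Fluorescence polarization was read for both dyes.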
EPAC1 agonist – agonists of human EPAC1 | Potency, µM (doses to about 154 µM), inactives show at the highest dose activation, actives largely listed as activators | EPAC1 agonist qHTS, biochemical assay; response scale: 100% = response to 6.5 mM cAMP | actives 0.073% (n = 360,000); further: nearly all actives have a fitted effect of over 60% in size
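Fluorescent GDP-exchange assay: 100 nM EPAC1 with 250 nM Rap1B preloaded with BODIPY-GDP and 50 uM GDP; compounds tested as concentration series, 5 min at room temperature, then read every 5 min for 30 min (ex 480/em 540 nm); normalized to 6.5 mM cAMP.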
EPAC2 ag – agonists of human EPAC2 (RAPGEF4) | Q8WZA2 | EPAC2 activation, biochemical qHTS; response scale: 100% = 6.5 mM cAMP response | Potency, µM (titrated, usually from 154 µM), for inactives: top-dose activation, hits mostly activators | actives 0.079% (n = 360,000) | AID 720711; further: nearly all actives have a fitted effect of over 50% in size
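In this primary screen, activation is scored as increased exchange of BODIPY-GDP from Rap1B by 100 nM EPAC2, with 50 uM GDP as competitor. Signal is normalized to the 6.5 mM cAMP agonist control.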
EPAC1 antagonist – antagonists of human EPAC1; EPAC1 GEF assay, Rap1b-BODIPY-GDP exchange fluorescence; actives 0.14% (n = 360,000); Potency, µM (highest dose often 115 µM), for the others: at the highest dose activity change, negative = inhibition, most hits filed as inhibitors; AID 720709; O95398;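 further: plate controls were vehicle for no effect and positive control for full effect; nearly all actives have a fitted effect of over 50% in size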
* = called active by the depositor. Unless noted, the call rests on the fitted dose curve; in most records, active means well fitted curve in the direction sought with a large enough effect; inconclusive means small, poorly fitted or top-dose-only effect, or another doubt; inactive means no such curve, though single readings can be large; an effect the other way counts as inactive or inconclusive. Potency means the concentration at half of the fitted maximal effect.

How did Cc1coc2c1C(=O)C(=O)c1c-2ccc2c1CCCC2(C)C do in these assays?
EPAC2 antag: 13.4%; TDP1 inh: 21.2%; ERG Ets-DNA blk: 10.5%; EPAC1 agonist: -29.9%; EPAC2 ag: -5.9%; EPAC1 antagonist: inconclusive

What do the screens show for `O=C(CC(c1ccccc1)c1ccccc1)Nc1ccc(Cl)cn1`?
EPAC2 antag: -15.0%; TDP1 inh: -5.6%; ERG Ets-DNA blk: 5.8%; EPAC1 agonist: 15.6%; EPAC2 ag: 6.31µM*; EPAC1 antagonist: -8.9%

How did O=C1CSC(=S)N1N1C(=O)c2cccc([N+](=O)[O-])c2C1=O do in these assays?
TDP1 inh: 2.82µM*

What do the screens show for `COc1ccccc1Oc1ccnc2cc(Cl)ccc12`?
EPAC2 antag: 39.8µM*; TDP1 inh: 9.0%; ERG Ets-DNA blk: -6.6%; EPAC1 agonist: -1.3%; EPAC2 ag: 6.3%; EPAC1 antagonist: -16.7%

How did Cc1cc(NS(=O)(=O)c2ccc(NC(=O)c3cc4c(=O)n5ccccc5nc4s3)cc2)nc(C)n1 do in these assays?
EPAC2 antag: -11.7%; TDP1 inh: 39.8µM*; ERG Ets-DNA blk: 0.7%; EPAC1 agonist: -3.9%; EPAC2 ag: -4.7%; EPAC1 antagonist: -24.6%

How did Oc1c(Br)cc(/C=N/n2c(-c3ccccc3)n[nH]c2=S)c(O)c1Br do in these assays?
EPAC2 antag: -0.5%; TDP1 inh: 1.2%; ERG Ets-DNA blk: -0.8%; EPAC1 agonist: 1.5%; EPAC2 ag: 6.2%; EPAC1 antagonist: -14.3%

Results for CCn1c(=S)sc2c(=O)n(CC(=O)Nc3ccccc3C(F)(F)F)c(C)nc21 ?
EPAC2 antag: -5.1%; TDP1 inh: 44.7µM*; ERG Ets-DNA blk: -1.3%; EPAC1 agonist: 8.5%; EPAC2 ag: 13.1%; EPAC1 antagonist: 26.9%

How did COc1ccc(NC(=O)CSc2nc(-c3ccco3)nc3cc(=O)[nH]n23)cc1Cl do in these assays?
EPAC2 antag: -2.8%; TDP1 inh: 50.1µM*; ERG Ets-DNA blk: -0.8%; EPAC1 agonist: 10.1%; EPAC2 ag: 10.8%; EPAC1 antagonist: -3.2%

How did O=C(c1cc2ncc(Br)cn2n1)N1CCOCC1 do in these assays?
EPAC2 antag: 1.0%; TDP1 inh: -2.0%; ERG Ets-DNA blk: -11.3%; EPAC1 agonist: 6.0%; EPAC2 ag: 4.3%; EPAC1 antagonist: -5.3%

What do the screens show for `Cc1onc(-c2c(Cl)cccc2Cl)c1COC(=O)c1ccc(Cl)cc1`?
EPAC2 antag: 3.55µM*; ERG Ets-DNA blk: -4.6%; EPAC1 agonist: -0.9%; EPAC2 ag: 7.5%; EPAC1 antagonist: -11.3%

How did Cc1ccc(S(=O)(=O)N2CCN(c3nc(-c4ncccn4)nc4ccccc34)CC2)cc1 do in these assays?
TDP1 inh: 1.7%

Results for Clc1ccc(-c2cc3ccccc3nc2N2CCCC2)cc1 ?
EPAC2 antag: 6.1%; ERG Ets-DNA blk: -3.9%; EPAC1 agonist: 17.4%; EPAC2 ag: 8.4%; EPAC1 antagonist: -3.4%

What do the screens show for `CC1(C(=O)NS(=O)(=O)c2ccc3c(c2)CCO3)CCN1C(=O)C1(c2ccc(Cl)cc2)CCC1` (configuration not stated)?
EPAC2 antag: inconclusive; EPAC1 agonist: -5.4%; EPAC2 ag: 8.5%; EPAC1 antagonist: 50.1µM*

Results for O=C1C=CC(=O)c2c(O)c(N3CCN(CCO)CC3)c(Cl)c(O)c21 ?
EPAC2 antag: inconclusive; EPAC1 agonist: -0.9%; EPAC2 ag: 0.1%; EPAC1 antagonist: 14.1µM*

How did COc1ccc(N/C=C2\CCc3ccccc3C2=O)cc1 do in these assays?
EPAC2 antag: -0.2%; TDP1 inh: 1.2%; ERG Ets-DNA blk: 1.9%; EPAC1 agonist: inconclusive; EPAC2 ag: 100µM*; EPAC1 antagonist: -20.1%

Results for CCN(c1ccccc1)S(=O)(=O)c1cc(C(=O)O)ccc1C ?
EPAC2 antag: -2.3%; TDP1 inh: 22.4µM*; ERG Ets-DNA blk: -1.4%; EPAC1 agonist: 14.3%; EPAC2 ag: -4.7%; EPAC1 antagonist: 0.0%

How did CCOC(=O)/C(C#N)=C\c1ccc(N2CCN(C/C=C/c3ccccc3)CC2)cc1 do in these assays?
EPAC2 antag: 69.5%; TDP1 inh: 1.4%; ERG Ets-DNA blk: 32.3%; EPAC1 agonist: 89.1µM*; EPAC2 ag: 50.1µM*; EPAC1 antagonist: 44.3%

What do the screens show for `O=C(c1ccco1)N(CCC(c1ccccc1)c1ccco1)Cc1ccccc1` (configuration not stated)?
EPAC2 antag: inconclusive; TDP1 inh: 0.6%; ERG Ets-DNA blk: 2.5%; EPAC1 agonist: 2.4%; EPAC2 ag: 4.3%; EPAC1 antagonist: 89.1µM*

What do the screens show for `S=c1[nH]nc(-c2c[nH]c3ccccc23)o1`?
EPAC2 antag: -1.0%; ERG Ets-DNA blk: 0.0%; EPAC1 agonist: 9.0%; EPAC2 ag: 2.3%; EPAC1 antagonist: -22.1%

What do the screens show for `O=C1CSC(=S)N1/N=C/c1ccc(O)c(O)c1O`?
EPAC2 antag: 19.0%; TDP1 inh: inconclusive; ERG Ets-DNA blk: 62.5%; EPAC1 agonist: -10.4%; EPAC2 ag: 2.9%; EPAC1 antagonist: 25.1µM*

What do the screens show for `O=C1CCc2cc(S(=O)(=O)Nc3cccc(C(F)(F)F)c3)ccc2N1`?
TDP1 inh: 1.4%

Results for Cc1cc2nc(-c3ccc(SCc4ccccc4C#N)nc3)[nH]c2cc1C ?
EPAC2 antag: 0.4%; TDP1 inh: 0.0%; EPAC1 agonist: 9.1%; EPAC2 ag: 13.1%; EPAC1 antagonist: 0.8%

Results for Cc1nc(Nc2cnc(/C=C/c3cc(C(=O)Nc4cccc(C(F)(F)F)c4)ccc3C)cn2)cc(N2CCNCC2)n1 ?
EPAC2 antag: 50.1µM*; ERG Ets-DNA blk: -7.5%; EPAC1 agonist: 8.3%; EPAC2 ag: inconclusive; EPAC1 antagonist: -21.7%

What do the screens show for `O=C(OCC#CCSc1nnc(-c2cccc3ccccc23)o1)c1ccsc1`?
TDP1 inh: -5.6%

What do the screens show for `O=C1c2cccc3cc([N+](=O)[O-])cc(c23)C(=O)N1CCN1CCCC1`?
EPAC2 antag: -14.0%; TDP1 inh: -1.3%; ERG Ets-DNA blk: -10.9%; EPAC1 agonist: 3.4%; EPAC2 ag: 3.2%; EPAC1 antagonist: 7.4%

How did Cc1ccccc1NS(=O)(=O)c1ccc(OCC(=O)N2CCCC2)cc1 do in these assays?
EPAC2 antag: 14.2%; TDP1 inh: 5.3%; ERG Ets-DNA blk: -6.5%; EPAC1 agonist: -2.4%; EPAC2 ag: -2.7%; EPAC1 antagonist: 17.5%

Results for COc1cccc(C2=Nn3c(nnc3-c3ccccc3C)SC2)c1 ?
TDP1 inh: 20.9%
